Bioassay records: PubChem, several laboratories
Platelet DG rel: modulates dense granule release in human platelets; human platelet-rich plasma, SFLLRN dense granule ATP release, luminescence; inhibition, %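 (compounds screened at 7.5 µM in platelet-rich plasma)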; 0.22% of 300,000 active;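 active means mean replicate score, as percent of positive control, at or above 50; inconclusive means mean below 50 but at least one replicate at or above 50; inactive means mean and every replicate below 50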
MPTP inh: permeability transition pore inhibition; 1.4% of 360,000 active; AID 602449; inhibition, % at 10 µM; isolated mouse mitochondria, Ca2+ swelling absorbance, 30 min;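 active means inhibition of 50% or more, scaled per plate between neutral and stimulator controls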
HSP90 refold inh: HSP90 refolding inhibition in rabbit reticulocyte lysate; luciferase refolding luminescence, 3 h; inhibition, % at 5.6 µM; 0.91% of 290,000 active;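 active means inhibition above the screen-wide mean plus 3 SD, computed separately per campaign, cut at about 16% in these data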;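 further: inhibitors lower the luminescence because luciferase stays unfolded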
HSF1 inhib: HSF1 inhibition; NIH3T3-HGL HSE-luciferase, MG132-induced, luminescence 8 h; hits give low values; activity change, negative = inhibition, % at 7.5 µM (by protocol); 0.77% of 300,000 active; AID 2098;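 active means more than half of replicate wells show activity change below -50%, luminescence cut by over half; inconclusive means some wells, but at most half, below -50%; inactive means no replicate well below -50%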;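 further: luciferase reports HSF-1 transcriptional activity via heat shock element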
HSF1 activator: increases HSF-1 driven luciferase reporter signal; NIH3T3-HGL HSF-1 luciferase reporter, MG132, 8 h; 100% = twice DMSO control signal; activation, % at 9 µM; 1.7% of 300,000 active;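 active means mean replicate activation of at least 50% with a set share of replicates each reaching 50%; inconclusive means only one of those two conditions met; inactive means mean below 50% and too few replicates reaching it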
dFosB act: activators of mouse delta FosB homodimer; P13346; purified delta FosB, TAMRA-CDK5 oligo fluorescence polarization; percent of positive-control signal above neutral wells; activation, % at 25 µM; 0.99% of 340,000 active; AID 493131;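 active means mean activation above about 17%, with every replicate also reaching it, limit read from the data, passing the limit was not always enough; inconclusive means only one of the two conditions met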
Target sequence (P13346 whole entry, looked up): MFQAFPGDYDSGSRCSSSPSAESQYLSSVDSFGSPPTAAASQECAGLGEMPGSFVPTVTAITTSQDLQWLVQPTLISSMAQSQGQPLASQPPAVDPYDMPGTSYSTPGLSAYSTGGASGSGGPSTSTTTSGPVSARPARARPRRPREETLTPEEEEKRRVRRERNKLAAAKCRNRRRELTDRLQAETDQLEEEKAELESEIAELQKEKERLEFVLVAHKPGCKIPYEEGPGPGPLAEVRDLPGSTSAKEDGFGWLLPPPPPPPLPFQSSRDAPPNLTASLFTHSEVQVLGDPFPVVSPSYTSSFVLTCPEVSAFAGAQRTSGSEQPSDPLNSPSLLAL
Hits are given with their value; . = inactive; ? = inconclusive; / = no result shown. In the library only some 4.9% were active in any assay of this set; here they are far more common.

SMILES	Platelet DG rel	MPTP inh	HSP90 refold inh	HSF1 inhib	HSF1 activator	dFosB act
CN(C)c1ccc(/C=N/NC(=O)c2cccc(N3CCCC3=O)c2)cc1	.	.	.	-82	.	.
CN1C[C@H]2CON(C)[C@H]2C[C@H]1c1cccc(-c2ccccc2)c1	/	.	/	/	/	.
COc1ccc(Cn2nnnc2CN2CCc3ccccc32)cc1	.	.	.	.	.	.
CS(=O)(=O)c1ccc(NC(=O)c2ccc3c(c2)S(=O)(=O)N=C2CCCCCN23)cc1	.	.	/	-53.8	.	.
Cc1nn(Cc2ccccc2)c(C)c1NC(=O)c1noc2c1CCc1ccccc1-2	.	.	.	-67	.	.
S=C(Nc1ccc(-c2nc3ccccc3[nH]2)cc1)Nc1cccnc1	.	.	.	.	59	?
Cc1ccccc1-c1nc(CS(=O)(=O)CC(=O)N2CCc3ccccc32)c(C)o1	58	.	.	.	.	.
CC(=O)Nc1ccc(S(=O)(=O)N(C)c2ccccc2)cc1	.	.	.	.	.	.
Cc1ccccc1COc1cccn2c(N(C)C(=O)CCC3CCCC3)c(C)nc12	/	.	/	/	/	/
O=C(Nc1nnc(Cc2ccccc2F)s1)Nc1ccccc1F	.	.	.	.	.	.
Cc1ccc(S(=O)(=O)Nc2cccc3cccnc23)c([N+](=O)[O-])c1	.	.	.	.	220	.
O=C(NC1CCCc2ccccc21)c1cccc(F)c1 (stereo not drawn)	/	.	/	/	/	.
Cn1cc(CN(CCO)Cc2cccs2)c(-c2cccc(Cl)c2)n1	58	.	.	.	.	.
COc1ccc(CCC(=O)Nc2cccc(S(=O)(=O)N3CCCCCC3)c2)cc1OC	/	.	/	/	/	.
COc1ccc(/C=C2\CC/C(=C\c3ccc(OC)c(OC)c3)C2=O)cc1OC	.	.	.	.	63	.
O=C(CN1C(=O)/C(=C/c2cccc(Br)c2)SC1=S)Nc1cccnc1	.	.	.	.	.	.
Cc1ccc(CN=C2Nc3ccccc3CS2)cc1	.	.	.	.	60.9	.
O=C(COC(=O)c1ccc(O)cc1O)Nc1ccc(Cl)cn1	.	.	.	.	.	.
O=C(N/N=C/c1cccnc1)c1ccc2c(c1)OCCO2	.	.	.	-63	.	.
O=C1/C(=C/c2ccco2)SC(=S)N1CCC(=O)N1CCCCC1CCO (stereo not drawn)	.	.	.	.	55	.
COCCCNC(=O)C(=O)N/N=C/c1ccc(OCC(=O)Nc2cccc(Cl)c2C)c(OC)c1	/	.	.	/	/	.
O=c1[nH]c(COc2ccccc2)nc2ccccc12	.	.	.	.	.	.
COc1cc(C(c2c(C)[nH][nH]c2=O)c2c(C)[nH][nH]c2=O)cc(Br)c1OC	.	.	.	.	.	.
Cc1ccc(C(=O)Nc2cccnc2Cl)cc1Cl	.	.	.	.	59	.
CCOC(=O)N(C)C[C@@H]1OCc2ccccc2-c2c(n(C)c3ccccc23)C(=O)N([C@H](C)CO)C[C@H]1C	/	.	/	/	/	/
SMILES	Platelet DG rel	MPTP inh	HSP90 refold inh	HSF1 inhib	HSF1 activator	dFosB act
O=C(Nc1ccc(NC(=O)C2CC2)cc1)c1ccco1	.	.	.	.	.	.
COc1ccccc1CNC(=O)CCNS(=O)(=O)c1ccc2c(c1)oc(=O)n2C	.	.	.	.	.	.
CCOc1ccc(OCc2ccc(C(=O)NCc3cccnc3)o2)cc1	70	.	.	.	.	.
CCn1c(SCC(=O)Nc2ccc(N(C)C)cc2)nnc1-c1cccc(C)c1	.	.	.	-75.6	.	.
COc1ccc(-c2nc(-c3ccncc3)no2)cc1	.	.	21.2	.	54.0	.
Cc1cccc(-c2nnc(NC(=O)c3ccco3)s2)c1	.	.	.	.	.	.
COc1ccc(-c2cc(C(F)(F)F)c(C#N)c(SCC(=O)O)n2)cc1OC	.	/	.	.	.	/
COC(=O)c1cccc(C(=O)N2CCCC(C(=O)c3ccccc3OC)C2)c1 (stereo not drawn)	.	.	.	.	59	.
Fc1cccc(/C=N/NC(=S)Nc2ccccc2Cl)c1	.	.	.	.	87	.
O=C1N=C(N2CCCCC2)SC1=C1CCCC1	.	.	.	.	.	.
OC12CCCCC1C(c1ccc3c(c1)OCO3)N(Cc1ccccc1F)CC2 (stereo not drawn)	.	.	.	.	57.3	.
CCOc1ccc(OCc2ccc(C(=O)NCC3CCCO3)o2)cc1 (stereo not drawn)	.	.	16	.	.	.
Cc1ccc(N2CC(C(=O)OCC(=O)Nc3ccc(Cl)cc3)CC2=O)cc1 (stereo not drawn)	/	.	/	/	/	.
O=C(NC(=S)Nc1nc2ccc(F)cc2s1)c1ccco1	.	.	.	.	89.4	.
c1ccc(CSc2nc3ccccc3[nH]2)cc1	.	.	.	.	?	.
COc1cccc(OCc2cc(C(=O)N(C)Cc3nc4ccccc4[nH]3)no2)c1	.	.	.	.	61	.
CCCNC(=O)C1(C)CCCN(Cc2cc(-c3ccccc3)n(C)n2)C1 (stereo not drawn)	/	.	/	/	/	/
CCOC(=O)/C=C/C(=O)Nc1ccc(S(=O)(=O)N(C)c2ccccc2)cc1	.	.	.	.	67.4	.
Cc1ccnc(NC(=S)NC(=O)/C=C/c2ccccc2)c1	.	.	.	.	.	.
C#CCNC(=O)C1=C[C@@H](c2ccc3c(c2)OCO3)C[C@@H](OCc2ccc(CO)cc2)O1	.	.	/	.	.	.
O=C(Nc1cnns1)Oc1ccccc1	/	.	/	/	/	/
COc1ccc(NC(=O)c2cccs2)c([N+](=O)[O-])c1	.	.	.	.	.	.
O=C(Nc1nc2ccccc2n1Cc1ccc(Cl)cc1)c1ccco1	.	.	.	.	.	.
Cc1ccc(SCc2[nH]nc3c2C(c2ccco2)C(C#N)=C(N)O3)cc1 (stereo not drawn)	.	.	.	.	.	.
CC(C)CC(=O)Nc1ccc(N2CCOCC2)cc1	.	.	.	.	98	.
SMILES	Platelet DG rel	MPTP inh	HSP90 refold inh	HSF1 inhib	HSF1 activator	dFosB act
CCCOc1cccn2c(N(C=O)Cc3ccc(OC)cc3)c(CC)nc12	/	.	/	/	/	/
C=CC[C@@H](CC(=O)N[C@H](CO)Cc1ccccc1)C(=O)NC[C@H](OC(=O)[C@@H](CC=C)Cc1ccc(F)cc1)c1ccccc1	/	.	/	/	/	.
C(=C\c1ccccc1)/CSc1nc2ncccc2[nH]1	.	.	.	.	72	.
O=C(CN(Cc1ccco1)C(=O)c1ccc(F)cc1)Nc1ccccc1Br	/	.	/	/	/	.
CC(C)(C)c1nc(SCC(=O)Nc2ccc3c(c2)OCCO3)c2ccccc2n1	.	.	.	.	.	.
O=C(Cc1ccccc1)NC1CCSc2ccccc21 (stereo not drawn)	.	.	.	.	.	.
COc1cc(OC)cc(C(=O)Oc2ccc(/C=N/Nc3nc4ccccc4s3)cc2OC)c1	.	.	.	.	82.4	.
